# Assay outcomes deposited in PubChem by National Center for Advancing Translational Sciences (NCATS).
# A selection: hits, their analogues and other compounds. The true share with any hit is near 1.3%.
# AMA1-RON2 inh: disrupts binding of P. falciparum AMA1 to RON2; AID 720542; AlphaScreen AMA1-biotinylated RON2 peptide binding; Potency, µM (top dose mostly 58.2 µM), for inactives: at the highest dose activity change, negative = inhibition, actives largely listed as inhibitors; hit rate 0.2% among 360,000;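 note: 0% = vehicle wells and -100% = peptide control; nearly all actives have a fitted effect of over 45% in size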
#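 AMA1 (3D7) with his tag at 25 nM final met compounds first, then biotinylated RON2 peptide at 25 nM; detection used donor plus acceptor beads, 10 µg/mL apiece, read by AlphaScreen after 30 min at room temperature.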
# AmpC inh detg: blocks E. coli AmpC beta-lactamase in detergent assay; Potency, µM (doses to about 114 µM), without a hit: at the highest dose activity change, negative = inhibition, actives largely listed as inhibitors; P00811; hit rate 0.041% among 370,000; AmpC hydrolysis of nitrocefin, absorbance 480 nm, 0.01% Triton; AID 485294;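 note: 0% = no-compound wells and -100% = no-enzyme wells; nearly all actives have a fitted effect of over 25% in size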
# Target sequence (P00811 whole entry, looked up): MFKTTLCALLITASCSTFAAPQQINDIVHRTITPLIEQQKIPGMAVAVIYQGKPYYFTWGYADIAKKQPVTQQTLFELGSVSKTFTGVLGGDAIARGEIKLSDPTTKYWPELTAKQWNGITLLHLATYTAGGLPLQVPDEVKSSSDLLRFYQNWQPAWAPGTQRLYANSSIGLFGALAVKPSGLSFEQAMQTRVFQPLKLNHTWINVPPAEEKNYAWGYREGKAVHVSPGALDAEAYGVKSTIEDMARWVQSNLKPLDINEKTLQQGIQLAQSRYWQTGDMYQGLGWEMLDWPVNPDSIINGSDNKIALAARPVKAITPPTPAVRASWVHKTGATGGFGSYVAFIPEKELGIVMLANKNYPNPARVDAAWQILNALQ
#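 AmpC (5.3 nM in the dispensed reagent) in 20 mM phosphate pH 7.0 with 0.01% (detergent screen) or 0.0001% Triton X-100 was preincubated with compounds for 15 min at room temperature. Nitrocefin was then added from an 800 uM solution, and hydrolysis was followed at 480 nm.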
# AmpC inh no detg: AmpC beta-lactamase inhibition without detergent. AmpC nitrocefin hydrolysis, absorbance 480 nm, 0.0001% Triton. Potency, µM (series often up to 57.1 µM), without a hit: at the highest dose activity change, negative = inhibition, most hits filed as inhibitors. hit rate 0.52% among 330,000. AID 485341;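 note: plate controls were no compound for no effect and no enzyme for full effect; nearly all actives have a fitted effect of over 20% in size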
#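 AmpC (5.3 nM in the dispensed reagent) in 20 mM phosphate pH 7.0 with 0.01% (detergent screen) or 0.0001% Triton X-100 was preincubated with compounds for 15 min at room temperature. Nitrocefin was then added from an 800 uM solution, and hydrolysis was followed at 480 nm.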
# VACV Venus inh: vaccinia inhibition (Venus reporter) | Vaccinia virus Venus reporter expression, fluorescence | Potency, µM (series often up to 36.5 µM), without a hit: top-dose activity change, negative = inhibition, most hits filed as inhibitors | hit rate 0.46% among 330,000 | AID 720580; calls by dose curve; tested in A549 cells; note: % is set by controls: 0 for no effect and ±100 for the full control effect; nearly all actives have a fitted effect of over 30% in size
# SARS PLP yeast: inhibitors of SARS-CoV papain-like protease in yeast | S. cerevisiae expressing SARS-CoV PLpro, growth rescue | Potency, µM (series often up to 32.9 µM), for inactives: at the highest dose activity, positive = growth rescue, actives largely listed as activators | hit rate 0.19% among 330,000; calls by dose curve; note: 0% is about no effect; nearly all actives have a fitted effect of over 55% in size
# VACV mCherry inh: vaccinia inhibition (mCherry reporter) | Vaccinia virus mCherry reporter infection, fluorescence | Potency, µM (highest dose often 36.5 µM), for the others: top-dose activity change, negative = inhibition, most hits filed as inhibitors | hit rate 0.63% among 310,000 | AID 720579; calls by dose curve; tested in A549 cells; note: % is set by controls: 0 for no effect and ±100 for the full control effect; nearly all actives have a fitted effect of over 35% in size
# * hit, by the source's call; i = inactive; u = inconclusive; x = no result shown. Unless noted, calls come from the whole dose curve; as a rule, active = well fitted curve in the direction sought with a large enough effect; inconclusive = small, poorly fitted or top-dose-only effect, or another doubt; inactive = no such curve, though single readings can be large; an effect the other way counts as inactive or inconclusive. Potency is the fitted concentration of half-maximal effect.
SMILES,AMA1-RON2 inh,AmpC inh detg,AmpC inh no detg,VACV Venus inh,SARS PLP yeast,VACV mCherry inh
CNc1ccc(/C=C/C(=O)c2cccc3ccccc23)cc1[N+](=O)[O-],u,-16.3%,28.2µM*,-17.0%,9.0%,-16.9%
C/C(=N\NC(=O)c1cc(C)nc2ccccc12)c1ccccn1,-82.6%,-4.9%,-12.8%,x,-2.0%,x
O=C(C[C@H]1C[C@H](C(=O)N2CCCCC2)[C@@]2(CCc3ccccc3)c3[nH]c4ccc(Cl)cc4c3CCN2C1=O)NCCc1ccccn1,34.9%,x,0.6%,12.6µM*,-2.4%,u
Cc1ccc(C(=O)OCC(=O)c2c[nH]c3ccccc23)cc1S(=O)(=O)N1CCCCC1,0.5%,-13.1%,15.8µM*,-16.2%,-7.2%,-5.5%
CC(=NNC(=O)c1ccncc1)c1ccc(O)cc1O,66.5%,x,x,u,x,u
O=c1[nH]cnc2c1sc1nc3c(c(-c4ccc(Cl)cc4)c12)CCC3,6.8%,-1.4%,-15.0%,2.82µM*,3.6%,x
COc1ccc(Cl)cc1S(=O)(=O)N1CCN(C(=O)c2n[nH]c(=O)c3ccccc23)CC1,-6.6%,x,-10.5%,u,2.0%,28.2µM*
COc1cccc(NC(=O)CCc2nnc3n(Cc4ccccc4Cl)c(=O)c4ccccc4n23)c1,x,20.6%,x,-26.5%,x,-25.3%
CCCOc1ccc(C(=O)NNC(=S)NC(=O)c2cc(-c3ccccc3)nc3ccccc23)cc1,5.8%,-12.7%,4.47µM*,-26.6%,0.5%,-25.2%
CC(C)CC(=NNC(=O)c1ccncc1)c1cc(Cl)ccc1O,67.3%,x,x,u,x,5.62µM*
COCC(=O)Nc1cc(C(=O)N2CCCOc3c(cccc3OC)C2)c2c(c1)nc(C1CCC1)n2C,x,x,x,-10.7%,x,-8.9%
OC(c1ccc2c(c1)CN(Cc1c[nH]c3ccccc13)CCO2)c1ccccn1 (stereo not given),x,x,x,-4.0%,x,-6.4%
N#CCc1nc(C(c2ccccc2)c2ccccc2)no1,6.9%,-5.6%,17.8µM*,11.0%,2.3%,21.6%
COc1cc(=O)n2c(c1C(=O)NCc1ccco1)CCN(C(=O)c1ccc(C)c(C)c1)CC2,x,x,x,-10.0%,x,-22.1%
Clc1ccc(CSc2nnc(/C=C/c3ccccc3)o2)cc1,10.8%,-0.6%,0.159µM*,1.9%,-0.2%,x
CN(C)c1ccc(N=Nc2ccccc2Br)cc1,11.2µM*,0.3%,-7.7%,x,-6.3%,x
C#CCOCCOCCOCCNc1nc(N2CCN(C(=O)CCCCCCCCCCNC(=O)[C@H](CCCCN)n3cc(CCO)nn3)CC2)nc(N2CCN(C(=O)CCCCCCCCCCNC(=O)[C@H](CCCCN)n3cc(C[C@@H](C)CC)nn3)CC2)n1,u,5.6%,285.8%,10µM*,4.1%,-27.3%
COc1ccc(/C=N/NC(=S)Nc2ccccc2)cc1COc1ccccc1F,x,-4.4%,14.1µM*,x,2.4%,x
COc1cccc(/C=N/NC(N)=S)c1OCc1ccccc1Cl,72.1%,-0.7%,-21.6%,u,u,u
CCOc1cccc(-c2cc(C(=O)Nc3ccon3)c3ccccc3n2)c1,-3.7%,-1.5%,17.8µM*,-9.1%,-1.8%,-14.3%
Cc1ccc(Nc2nc3nonc3nc2Nc2cccc(C(F)(F)F)c2)cc1Cl,x,-6.3%,x,3.55µM*,x,3.55µM*
CS(=O)(=O)c1cccc(C(=O)Nc2cccc(-c3nc4ccccc4[nH]3)c2)c1,0.5%,-8.9%,17.8µM*,-16.7%,-9.9%,-18.0%
CC1(C(=O)O)CCCN(C(=O)c2cc3ccccc3s2)C1 (stereo not given),-1.8%,x,x,1.8%,x,8.2%
c1ccc(-c2nc(-c3cccnc3)n[nH]2)cc1,x,-9.2%,-41.3%,x,20.7%,x
C=CCn1c(SCC(N)=O)nc2ccccc2c1=O,x,x,x,-14.6%,x,30.9%
